Each structure is given as a SMILES string. Results filed as inconclusive are left out. Entries that show only a call come without a potency. Unmarked numbers belong to inactive results. The source made the active and inactive calls. The call rests on the fitted dose curve; in most records, active means well fitted cell-killing curve with a large enough effect in the repeat runs; inconclusive means weak or mixed curves, or effect the other way; inactive means flat fitted curve, though single readings scatter.
Potency means the concentration at half of the fitted maximal effect.

The nature of the experiment: cAMP Responsive Elements (CRE) small molecule agonists, cell-based qHTS assay: qHTS cell viability counter screen (AID 2060914). Further: nearly all actives have a fitted effect of over 50% in size. Particulars: CRE-bla HEK293T viability, CellTiter-Glo luminescence, 5 h; series mostly up to 92.4 µM. Put shortly:
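CRE-bla HEK293T cells in 10% dialyzed FBS medium were exposed to compounds for 3 h at 37C after 18 h plating. CellTiter-Glo was then added in the same wells, and luminescence was read after 30 min at room temperature.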
As for `CCOc1ccccc1OCC`, the Potency result is “inactive”.

`Nc1ccc2cc3ccccc3cc2c1`: the Potency entry is “inactive”.

For `Nc1cccnc1N`, the Potency entry is “inactive”.

As to `O=S(=O)(O)c1ccc2ccccc2c1`, the Potency entry was “inactive”.

Turning to `Cc1cc2c(C(C)C)c(O)c(O)c(C=O)c2c(O)c1-c1c(C)cc2c(C(C)C)c(O)c(O)c(C=O)c2c1O`, the Potency is 26.6 µM (active).

As to `COC(=O)[C@]1(C)CCC[C@@]2(C)[C@H]1CC=C1C=C(C(C)C)CC[C@@H]12`, the Potency result is “inactive”.

For the compound `N#CCc1ccccc1[N+](=O)[O-]`, the Potency entry was “inactive”.

As to `O=Cc1ccc(Cl)c([N+](=O)[O-])c1`, the Potency entry was “inactive”.

As for `CCCCCCCCCCCCCCCCO`, the Potency entry was “inactive”.

In the case of `CC(C)NC(=O)c1ccccc1N`, the Potency result is “inactive”.

In the case of `CCCCCCCCCC#N`, the Potency entry was “inactive”.

With `CCOC(=O)c1ccc(OC(=O)CCCCCN=C(N)N)cc1`, the Potency result was “inactive”.

Take `CCCCCCCCCCCl`: the Potency result was “inactive”.

Take `CC(C)(N=C=O)c1cccc(C(C)(C)N=C=O)c1`: the Potency entry is “inactive”.

Turning to `O=S(=O)(O)c1ccc2cc(O)ccc2c1`, the Potency entry was “inactive”.

`CC1(C)O[C@@H]2C[C@H]3[C@@H]4C[C@H](F)C5=CC(=O)CC[C@]5(C)[C@H]4[C@@H](O)C[C@]3(C)[C@]2(C(=O)CO)O1`: the Potency result is “inactive”.

With `C=C(C)C1CC=C(C)C(O)C1` (stereo not given), the Potency entry was “inactive”.

For the compound `CCCCN(CCCC)CCCCCCN(CCCC)CCCC`, the Potency entry was “inactive”.

Take `N=C(N)N1CCc2ccccc2C1`: the activity change, negative = cytotoxicity is 2.66% [at 8.39 µM].

As for `CC/C(=C(\c1ccccc1)c1ccc(OCCN(C)C)cc1)c1ccccc1`, the Potency result was “inactive”.

Regarding `OCCOCCN1CCN(C2=Nc3ccccc3Sc3ccccc32)CC1`, the Potency result is “inactive”.

`CCCCCC#CC(=O)OC`: the Potency entry is “inactive”.

For the compound `CC(C)c1ccc(O)c(C(C)C)c1`, the Potency result was “inactive”.

With `CCn1c2ccccc2c2ccccc21`, the Potency result was “inactive”.

Take `N=C1N=C(N)c2ccccc21`: the Potency entry was “inactive”.

Take `CCC(=O)OC(C)(C)C1CC=C(C)CC1` (stereo not given): the Potency result was “inactive”.

Regarding `O=C(O)CCC(=O)O`, the Potency result is “inactive”.

`O=C1c2cccc3c2[C@H](CCC3)CN1[C@@H]1CN2CCC1CC2`: the Potency result is “inactive”.

`CC1=CC(C)(C)Nc2ccccc21`: the Potency result was “inactive”.

For `CN1CCCC1`, the Potency result is “inactive”.

Take `Cc1c(O)cccc1C(=O)N[C@@H](CSc1ccccc1)[C@H](O)CN1C[C@H]2CCCC[C@H]2C[C@H]1C(=O)NC(C)(C)C`: the Potency entry was “inactive”.

Consider `CC1(C)CC(N)CC(C)(CN)C1` (stereo not given), for which the Potency result is “inactive”.

For the compound `CCCCCC(=O)OCCc1ccccc1`, the Potency result is “inactive”.

For the compound `Cc1cccc2c1cc1ccc3cccc4ccc2c1c34`, the Potency entry was “inactive”.

For the compound `CCCO`, the Potency entry was “inactive”.

As for `COc1cc(Cl)ccc1Cl`, the Potency entry was “inactive”.

Consider `Cc1nc(-c2ccc(Cl)cc2)oc1COC(C)(C)C(=O)O`, for which the Potency result is “inactive”.

As to `Cc1ccc(C)cc1`, the Potency result was “inactive”.

In the case of `COC(=O)CC(=O)OC`, the Potency result was “inactive”.

Consider `C=C(C)C(=O)OCCOc1ccccc1`, for which the Potency entry was “inactive”.

The record behind these values is PubChem BioAssay (Tox21).
